This excerpt belongs to a sample that is enriched for the strongest signals.
Assays:
Assay in all cases: glycan array binding signal (z-score within array); higher = stronger binding
Settings in all cases: glycan notation: IUPAC condensed, linker removed
[1] = target: Gal(b1-4)GlcNAc(b1-3)Gal(b1-4)GlcNAc(b1-6)[Gal(b1-3)]GalNAc
In short: (§1)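 Glycan array data were curated from 3228 arrays in the Consortium for Functional Glycomics database and kept only where the protein sequence was available. Glycan names were converted to IUPAC-condensed notation, and columns mapping to the same glycan were averaged. The binding signal is a within-array Z-score, averaged across arrays of the same protein sequence at different concentrations or buffers and across linkers. Negative Z-scores can be read as non-binding.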

[2] = target: Gal3S(b1-4)[Fuc(a1-3)]Glc6S
In short: as §1

Gal6P(b1-4)GlcNAc = target: Gal6P(b1-4)GlcNAc
In short: as §1

GalNAc(a1-3)GalNAc = target: GalNAc(a1-3)GalNAc
In short: as §1

GalNAc(b1-3)GalNAc = target: GalNAc(b1-3)GalNAc
In short: as §1

GalNAc(b1-3)GlcNAc = target: GalNAc(b1-3)GlcNAc
In short: as §1

[3] = target: GalNAc(b1-4)GlcNAc(b1-2)Man(a1-3)[GalNAc(b1-4)GlcNAc(b1-2)Man(a1-6)]Man(b1-4)GlcNAc(b1-4)GlcNAc
In short: as §1

GlcA(b1-3)GlcNAc = target: GlcA(b1-3)GlcNAc
In short: as §1

[4] = target: GlcNAc(b1-2)[GlcNAc(b1-4)]Man(a1-3)[GlcNAc(b1-4)][GlcNAc(b1-2)Man(a1-6)]Man(b1-4)GlcNAc(b1-4)GlcNAc
In short: as §1

[5] = target: GlcNAc(b1-3)Gal(b1-4)GlcNAc(b1-3)Gal(b1-4)GlcNAc(b1-3)Gal(b1-4)GlcNAc(b1-3)Gal(b1-4)GlcNAc(b1-2)Man(a1-3)[GlcNAc(b1-3)Gal(b1-4)GlcNAc(b1-3)Gal(b1-4)GlcNAc(b1-3)Gal(b1-4)GlcNAc(b1-3)Gal(b1-4)GlcNAc(b1-2)Man(a1-6)]Man(b1-4)GlcNAc(b1-4)[Fuc(a1-6)]GlcNAc
In short: as §1

Kdn(a2-6)Gal(b1-4)GlcNAc = target: Kdn(a2-6)Gal(b1-4)GlcNAc
In short: as §1

[6] = target: Man(a1-2)Man(a1-3)[Man(a1-2)Man(a1-6)]Man
In short: as §1

[7] = target: Man(a1-2)Man(a1-6)[Man(a1-3)]Man(a1-6)[Man(a1-2)Man(a1-2)Man(a1-3)]Man(b1-4)GlcNAc(b1-4)GlcNAc
In short: as §1

[8] = target: Neu5Ac(a2-3)Gal(b1-3)GalNAc(b1-3)Gal(a1-4)Gal(b1-4)Glc
In short: as §1

[9] = target: Neu5Ac(a2-3)Gal(b1-4)GlcNAc(b1-2)Man
In short: as §1

[10] = target: Neu5Ac(a2-3)Gal(b1-4)GlcNAc(b1-3)Gal(b1-4)GlcNAc(b1-3)[Neu5Ac(a2-3)Gal(b1-4)GlcNAc(b1-3)Gal(b1-4)GlcNAc(b1-6)]GalNAc
In short: as §1

[11] = target: Neu5Ac(a2-3)Gal(b1-4)GlcNAc(b1-3)Gal(b1-4)GlcNAc(b1-6)[Gal(b1-3)]GalNAc
In short: as §1

[12] = target: Neu5Ac(a2-3)Gal(b1-4)GlcNAc6S
In short: as §1

[13] = target: Neu5Ac(a2-3)Gal6S(b1-4)GlcNAc
In short: as §1

Neu5Ac(a2-3)GalNAc = target: Neu5Ac(a2-3)GalNAc
In short: as §1

[14] = target: Neu5Ac(a2-6)Gal(b1-3)GlcNAc(b1-3)[Gal(b1-4)GlcNAc(b1-6)]Gal(b1-4)Glc
In short: as §1

[15] = target: Neu5Ac(a2-6)Gal(b1-4)GlcNAc(b1-2)[Neu5Ac(a2-6)Gal(b1-4)GlcNAc(b1-4)]Man(a1-3)[GlcNAc(b1-4)][Neu5Ac(a2-6)Gal(b1-4)GlcNAc(b1-4)Man(a1-6)]Man(b1-4)GlcNAc(b1-4)GlcNAc
In short: as §1

[16] = target: Neu5Ac(a2-6)Gal(b1-4)GlcNAc(b1-2)[Neu5Ac(a2-6)Gal(b1-4)GlcNAc(b1-6)]Man(a1-6)[Neu5Ac(a2-6)Gal(b1-4)GlcNAc(b1-2)Man(a1-3)][GlcNAc(b1-4)]Man(b1-4)GlcNAc(b1-4)GlcNAc
In short: as §1

[17] = target: Neu5Ac(a2-6)Gal(b1-4)GlcNAc(b1-3)Gal(b1-3)GlcNAc
In short: as §1

[18] = target: Neu5Ac(a2-8)Neu5Ac(a2-3)Gal(b1-3)GalNAc(b1-4)[Neu5Ac(a2-8)Neu5Ac(a2-3)]Gal(b1-4)Glc
In short: as §1

[19] = target: Neu5Gc(a2-3)Gal(b1-3)[Fuc(a1-4)]GlcNAc
In short: as §1

B1: AntigenI/IIA3VP1 (Streptococcus mutans), C9E3B4 (protein)
chain: AANEADYQAKLTAYQTELARVQKANADAKAAYEAAVAANNAANAALTAENTAIKKRNADAKADYEAKLAKYQADLAKYQKDLADYPVKLKAYEDEQASIKAALAELEKHKNEDGNLTEPSAQNLVYDLEPNANLSLTTDGKFLKASAVDDAFSKSTSKAKYDQKILQLDDLDITNLEQSNDVASSMELYGNFGDKAGWSTTVSNNSQVKWGSVLLERGQSATATYTNLQNSYYNGKKISKIVYKYTVDPKSKFQGQKVWLGIFTDPTLGVFASAYTGQVEKNTSIFIKNEFTFYDEDGKPINFDNALLSVASLNREHNSIEMAKDYSGKFVKISGSSIGEKNGMIYATDTLNFKQGEGGSRWTMYKNSQAGSGWDSSDAPNSWYGAGAIKMSGPNNYVTVGATSATNVMPVSDMPVVPGKDNTDGKKPNIWYSLNGKIRAVNVPKVTKEKPTPPVKPTAPTKPTYETEKPLKPAPVAPNYEKEPTPPTRLEHHHHHH
glycan array binding signal (z-score) [1]: -0.398
glycan array binding signal (z-score) [2]: 3.68
glycan array binding signal (z-score) (Gal6P(b1-4)GlcNAc): -1.28
glycan array binding signal (z-score) (GalNAc(a1-3)GalNAc): 0.327
glycan array binding signal (z-score) (GalNAc(b1-3)GalNAc): 1.37
glycan array binding signal (z-score) (GalNAc(b1-3)GlcNAc): -0.475
glycan array binding signal (z-score) [3]: -0.868
glycan array binding signal (z-score) (GlcA(b1-3)GlcNAc): -0.575
glycan array binding signal (z-score) [4]: -1.35
glycan array binding signal (z-score) [5]: 3.23
glycan array binding signal (z-score) (Kdn(a2-6)Gal(b1-4)GlcNAc): -1.05
glycan array binding signal (z-score) [6]: -0.805
glycan array binding signal (z-score) [7]: 0.975
glycan array binding signal (z-score) [8]: 0.492
glycan array binding signal (z-score) [9]: 0.921
glycan array binding signal (z-score) [10]: 0.324
glycan array binding signal (z-score) [11]: -0.29
glycan array binding signal (z-score) [12]: -0.627
glycan array binding signal (z-score) [13]: -0.68
glycan array binding signal (z-score) (Neu5Ac(a2-3)GalNAc): -1.05
glycan array binding signal (z-score) [14]: 0.439
glycan array binding signal (z-score) [15]: 1.05
glycan array binding signal (z-score) [16]: 0.993
glycan array binding signal (z-score) [17]: -1.1
glycan array binding signal (z-score) [18]: -0.035
glycan array binding signal (z-score) [19]: -0.885
